# The whole screen tested about 16,000 compounds, of which about 4,000 (25%) were called active. Roughly 26% stayed inconclusive and do not appear here. The list is a sample of the results. Values without a mark were called inactive. Calls follow the shape of the dose curve; as a rule, active = well fitted curve in the direction sought with a large enough effect; inconclusive = small, poorly fitted or top-dose-only effect, or effect the other way; inactive = no such curve, though single readings can be large or run the other way.
# Biological target: Cytochrome P450 2C9 (Homo sapiens) (UniProt P11712)
# Sequence (P11712 whole entry, looked up): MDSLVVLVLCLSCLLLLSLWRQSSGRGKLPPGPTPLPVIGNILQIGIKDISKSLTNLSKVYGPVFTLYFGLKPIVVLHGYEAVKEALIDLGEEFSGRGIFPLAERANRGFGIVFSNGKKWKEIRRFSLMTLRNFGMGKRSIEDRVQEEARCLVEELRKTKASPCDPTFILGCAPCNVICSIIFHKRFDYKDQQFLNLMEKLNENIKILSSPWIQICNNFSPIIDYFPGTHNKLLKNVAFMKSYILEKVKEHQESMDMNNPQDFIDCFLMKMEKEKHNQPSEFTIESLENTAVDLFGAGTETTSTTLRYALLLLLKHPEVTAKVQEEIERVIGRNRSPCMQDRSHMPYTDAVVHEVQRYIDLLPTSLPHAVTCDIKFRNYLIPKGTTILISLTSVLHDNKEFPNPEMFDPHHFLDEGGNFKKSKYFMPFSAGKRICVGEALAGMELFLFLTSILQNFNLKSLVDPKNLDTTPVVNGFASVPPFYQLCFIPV
# Test: Cytochrome panel assay with activity outcomes
# Conditions: recombinant CYP, pro-luciferin dealkylation, luminescence, p450-cyp2c9; series mostly up to 57.1 µM
# % is scaled to controls: 0 for no effect and ±100 for the full control effect.
SMILES,AC50,"activity, negative = inhibition"
COCC(=O)N1CCC[C@@]2(CCN(Cc3ccc(C#N)cc3)C2)C1,inactive,
CN1CCN(CCCNC(=O)C2CCN(c3nnc(-n4cccc4)s3)CC2)CC1,inactive,
Clc1ccc(CSc2ncnc3c2ncn3[C@@H]2CCCCO2)cc1,,-17.8% [at 11.4 µM]
Cc1cc(C(C)(C)CC(C)(C)C)ccc1OCCOCC[N+](C)(C)Cc1ccccc1,inactive,
CC(=O)N(CC(=O)O)c1ccccc1C(=O)O,inactive,
Cc1noc(C)c1-c1nc(NCCN2CCOCC2)c2ccccc2n1,,1.01% [at 2.29 µM]
CCNC(=S)NNC(=O)c1cc(CC(C)C)nc2ccccc12,2.82 µM (active),
CCOC(=O)C[n+]1c(C)sc2ccc(OC)cc21,14.1 µM (active),
CC(C)[C@H](CO)Nc1nc(Nc2cc(N)cc(Cl)c2)c2ncn(C(C)C)c2n1,20 µM (active),
N[C@H](Cc1ccc(Cl)cc1)C(=O)O,inactive,
CC(C)(C)NC(=O)CN(Cc1cccs1)C(=O)CCC(=O)Nc1nccs1,inactive,
CCCc1nnc(NC(=O)Cn2cnc3ccccc3c2=O)s1,17.8 µM (active),
COC(=O)[C@@H]1[C@@H]2C[C@H]3c4[nH]c5ccccc5c4CCN3C[C@@H]2CC[C@@H]1OS(=O)(=O)O,,7.13% [at 11.4 µM]
COC(=O)[C@@]1(Cc2ccccc2)[C@H]2c3cc(C(=O)N4CCCC4)n(CCN4CNCC4=O)c3C[C@H]2CN1C(=O)c1ccccc1,2 µM (active),
CCCC(=O)n1nc(-c2cccnc2)nc1N,inactive,
c1nc(N2CCNCC2)c2cc(-c3ccc4c(c3)OCO4)ccc2n1,,14.4% [at 2.29 µM]
CC(C)(CO)[C@H](O)C(=O)NCCCO,inactive,
O=C(c1csnn1)N1CCC2(CC1)CCN(c1ccccc1)CC2,inactive,
CC(=O)Nc1ccc(N2C(=O)CSC2c2c(F)cccc2Cl)cc1 (stereo not drawn),10 µM (active),
O=C(CCn1c(=S)[nH]c2ccccc2c1=O)NCCCN1CCOCC1,inactive,
COc1cc(/C=C(\C#N)C(=O)c2ccc(O)c(O)c2)cc(I)c1O,0.501 µM (active),
COc1ccc2c(C)cc(N3CCOCC3)nc2c1,inactive,
COc1ccc(CNc2ccnc(-c3cccnc3)n2)c(OC)c1,,8.69% [at 2.29 µM]
COc1ccc(NC(C)=O)cc1NC(=O)CN1CCN(C2c3ccccc3-c3ccccc32)CC1,10 µM (active),

SMILES,AC50,"activity, negative = inhibition"
CO[C@@H]1COC(=O)[C@H](CCSC)NC(=O)C/C=C\[C@@H](C)COC(=O)[C@@H]2CCCN2C(=O)C/C=C\[C@H]1C,,13.2% [at 11.4 µM]
COc1ccc(-n2c(=O)cnc3cnc(N(C)C)nc32)cc1,inactive,
CCC(=O)c1ccc2c(c1)N(CCCN(C)C)c1ccccc1S2,inactive,
N[C@@H](CSC(=O)c1ccccc1)C(=O)O,,18.3% [at 11.4 µM]
N#Cc1ccc(Oc2nc(C(N)=O)cc(-c3ccccc3)n2)cc1,6.31 µM (active),
O=C(Cc1ccc(-n2c(=O)[nH]c3ccccc3c2=O)cc1)N1CCN(c2cccc(Cl)c2)CC1,3.55 µM (active),
Cc1ccc(C)c(Cn2cnc3c(cnn3C(C)(C)C)c2=O)c1,8.91 µM (active),
COc1cc(C2C(C#N)=C(N)N(Nc3ccccc3)C3=C2C(=O)CC(C)(C)C3)ccc1OCc1cccc(F)c1 (stereo not drawn),3.98 µM (active),
CSc1ccc2c(c1)N(CC[C@H]1CCCCN1C)c1ccccc1S2,inactive,
COc1ccc(-n2c(=O)c(-c3ccccc3)nc3cnc(N4CCNCC4)nc32)cc1,inactive,
O=C(CN1CCN(c2ccc(Cl)cc2)CC1)Nc1ccc(F)c(F)c1,3.55 µM (active),
C/C(=N\NC(=O)c1ccncc1)c1ccc2ccccc2c1O,0.1 µM (active),
CC(C)(C)NS(=O)(=O)c1ccc(NS(=O)(=O)c2ccc(F)cc2)cc1,0.2 µM (active),
O=S(=O)(c1ccccc1)N1CCC2(CC1)CN(Cc1nccs1)C2,inactive,
Cn1nc(C(=O)NC2CCCCC2)c2ccccc2c1=O,7.94 µM (active),
Cc1ccc(SC(C)C(=O)NCc2cccnc2)cc1 (stereo not drawn),8.91 µM (active),
CCOc1cc(/C=N/O)cc(Cl)c1OC,inactive,
CNc1ncnc2ccc(-c3cccc(NS(C)(=O)=O)c3)cc12,,-18.3% [at 2.29 µM]
O=C(NNC(=O)C1CC(c2cccnc2)=NO1)Nc1cccc(F)c1 (stereo not drawn),inactive,
Cc1cccc(C)c1OC1(c2ccccc2)OC(=O)c2ccccc21 (stereo not drawn),2.51 µM (active),
Oc1c(CN2CCCCC2)cc(Br)c2cccnc12,inactive,
CCCCCOc1ccc(NC(=O)C(=O)NCCC2=CCCCC2)cc1,inactive,
Cc1cccc(Nc2ccccc2C(=O)O)c1C,7.94 µM (active),
CCCOc1ccc(C(=O)NC(=S)Nc2nc3ccc(C)cc3s2)cc1,inactive,

SMILES,AC50,"activity, negative = inhibition"
COc1ccc(NC(=O)N2CC3(CCN(C(=O)c4cnccn4)CC3)C2)cc1,inactive,
O=C(O)c1cc(=O)[nH]c(SCc2ccccc2)n1,,-7.95% [at 11.4 µM]
CNC(=O)c1c(I)c(C(=O)NCC(=O)Nc2c(I)c(C(=O)O)c(I)c(C(=O)NCCO)c2I)c(I)c(N(C)C(C)=O)c1I,inactive,
Clc1ccccc1-c1nc(NCc2cccnc2)c2ccccc2n1,,-14.1% [at 2.29 µM]
CCN1C(=O)[C@H]2[C@H]3[C@H](O)[C@H](O)C/C(=N/OCC(C)C)[C@H]3CC[C@@H]2C1=O,,-3.02% [at 11.4 µM]
C/C(=N\OC(=O)c1ccccc1F)c1nccs1,inactive,
COc1ccc(-n2cnc3sc(-c4ccccc4)cc3c2=O)cc1,inactive,
CC(=O)Nc1ccc(Nc2ncnc3c2cnn3-c2ccccc2)cc1,0.891 µM (active),
CC(C)Nc1cc(C(F)(F)F)nc(-c2ccccn2)n1,inactive,
CCOC(=O)C1=C(C)N=C2c3ccccc3C(=O)C2C1c1ccc(Cl)cc1 (stereo not drawn),0.562 µM (active),
Cc1nc2ccccc2n1CC(=O)N/N=C\C=C\c1ccccc1,7.08 µM (active),
COC(=O)c1ccc(NC(=O)N2CCC(O)(c3cccnc3)CC2)cc1,inactive,
CC1(C)CC(=O)C(C(c2cccc(O)c2O)C2C(=O)CC(C)(C)CC2=O)C(=O)C1,,3.72% [at 11.4 µM]
O=C(/C=C/c1ccc(Cl)cc1)NCCN1CCOCC1,inactive,
Cc1ccc(C(=O)O/N=C\c2ccc(N3CCCCC3)c([N+](=O)[O-])c2)cc1,2.24 µM (active),
O=C(c1csnn1)N1CCC2(CC1)CN(Cc1cc(C(F)(F)F)cc(C(F)(F)F)c1)C2,inactive,
O=P(O)(O)O[C@@H]1O[C@H](CO)[C@@H](O)[C@H](O)[C@@H]1O,,8.79% [at 11.4 µM]
COc1cccc(OC)c1C(=O)Nc1cc(C)on1,inactive,
N#Cc1ccc(C(=O)Nc2ccc(N3CCN(C(=O)c4ccco4)CC3)cc2)c(F)c1,inactive,
Cc1ccc(OCC(=O)NNC(=O)CCC(=O)Nc2ccc(C)cc2C)cc1,inactive,
Cc1cc(N2CCOCC2)ccc1/C=C1\SC(=O)N(C(C)C)C1=O,31.6 µM (active),
CCOC(=O)CNC(=O)c1cccnc1,inactive,
C/C(=N\OC(=O)c1ccccc1)c1cc(-c2ccc(Cl)cc2)no1,inactive,
Cc1ccc(C2=NN(S(C)(=O)=O)C(c3cccs3)C2)cc1 (stereo not drawn),11.2 µM (active),

SMILES,AC50,"activity, negative = inhibition"
COC(=O)CSc1nnc(C)n1-c1cccc(OC)c1,inactive,
CCc1c(C(C)O)oc2ccc3c(C)cc(=O)oc3c12 (stereo not drawn),7.94 µM (active),
NC(=O)c1cc[n+](CC2=C(C(=O)O)N3C(=O)[C@@H](NC(=O)[C@H](c4ccccc4)S(=O)(=O)[O-])[C@@H]3SC2)cc1,inactive,
COC(=O)[C@@]1(Cc2ccc(OC)cc2)[C@H]2c3cc(C(=O)N4CCCC4)n(CCc4c[nH]c5cc(F)ccc45)c3C[C@H]2CN1C(=O)c1ccccc1,3.16 µM (active),
CNc1csc(C)c(C)c1=O,inactive,
CC(=O)c1cccc(NS(=O)(=O)c2ccc(N/C=C\C(=O)c3ccc(F)cc3)cc2)c1,2.82 µM (active),
CS(=O)(=O)Nc1ccc(S(=O)(=O)N2CCOCC2)cc1,inactive,
Cc1noc(C)c1C(=O)N1CCC2(CC1)CN(c1ncccn1)C2,inactive,
C/C(=N\n1nnnc1Nc1ccccc1)c1ccc(N)cc1,11.2 µM (active),
NC(N)=N[C@H](CCC(=O)O)C(=O)O,inactive,
COc1cc(/C=C\c2ccc(OC)cc2OC)cc(OC)c1,inactive,
C[C@@H]1c2cccc(O)c2C(O)=C2C(=O)[C@@]3(O)C(O)=C(C(N)=O)C(=O)[C@@H](N(C)C)[C@@H]3[C@@H](O)[C@@H]21,inactive,
COc1ccc(NC(=O)N2CCCC3(CCN(C(=O)c4cc(C(F)(F)F)cc(C(F)(F)F)c4)CC3)C2)cc1,inactive,
CCOC(=O)N1CCN(C(=O)CSCc2ccc(Cl)cc2)CC1,inactive,
O=C(CN1CCN(C2CCCCC2)CC1)NCCC1=CCCCC1,inactive,
Cc1cccc(CCNc2nc3ccccc3n3nnnc23)c1,inactive,
CC(C)(Sc1ccc(CCN(CCCCC2CCCCC2)C(=O)NC2CCCCC2)cc1)C(=O)O,inactive,
COC(=O)N[C@H](c1ccccc1)[C@@]1(C)C[C@@H]1[C@@H](C)C(=O)Nc1ccc2ccccc2c1,3.98 µM (active),
COC(=O)CSC(C(=O)Nc1ccc(C)c(C)c1)c1ccccc1 (stereo not drawn),1.78 µM (active),
CCNCCCNCCCNCCCNCC,inactive,
CCC(C)Nc1nc(OCC(F)(F)F)nc(OCC(F)(F)F)n1 (stereo not drawn),inactive,
